Results as given in PubChem BioAssay (Tox21).
Values without a mark were called inactive. Inconclusive results are not listed. Where a call stands in place of a potency, no number is given. The source made the active and inactive calls. Unless noted, the call rests on the fitted dose curve; in most records, active means well fitted curve in the direction sought with a large enough effect in the repeat runs; inconclusive means weak or mixed curves; inactive means no such curve, though single readings can be large; an effect the other way counts as inactive or inconclusive.

What was measured:
[1] = qHTS assay to identify small molecule agonists of the estrogen receptor alpha (ER-alpha) signaling pathway in the presence of an antagonist - cell viability counter screen (AID 1259386);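 further: series mostly up to about 92 µM; cells exposed to compounds for 22 h at 37 °C before the viability read; nearly all actives have a fitted effect of over 30% in size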
Summary of the method: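 VM7Luc4E2, stripped-serum pre-culture 5 d; 24hr plating; +ICI-182,780 10.0nM final; cpds 15 conc, 22hr, 37C/5% CO2; CellTiter-Fluor added at 21hr, fluorescence 1hr later.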

[2] = qHTS assay to identify small molecule antagonists of the TGF-beta/Smad signaling pathway - cell viability counter screen (AID 1346824); further: nearly all actives have a fitted effect of over 50% in size
Summary of the method: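 SBE-bla HEK 293T cells were plated overnight at 37 C, then given compounds in DMSO plus TGF-beta1 (added as 0.25 ng/mL solution) for 5 hr. After the bla read, CellTiter-Glo was added to the same wells and luminescence read after 30 min at room temperature.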

[3] = qHTS assay to identify small molecule agonists of the TGF-beta/Smad signaling pathway - cell viability counter screen (AID 1346829); further: top concentration of the series differs between compounds; nearly all actives have a fitted effect of over 45% in size
Summary of the method: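 CellTiter-Glo luminescence readout; SBE-bla HEK 293T cells, overnight plating, compound 5 hr at 37 C/5% CO2, then bla substrate 2 hr RT, then CellTiter-Glo 30 min RT.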

[4] = qHTS assay to identify small molecule agonists of the TGF-beta/Smad signaling pathway (AID 1346859; active means well fitted activation curve with a large enough effect in the signal ratio in the repeat runs, not every such curve was filed as active; the % refers to the signal ratio; further: series mostly up to about 77 µM)
Summary of the method: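 SBE-bla HEK293T cells plated overnight, then compound exposure for 5 h at 37 C. Beta-lactamase reporter read with LiveBLAzer B/G FRET substrate after 2 h at room temperature, fluorescence at 405 nm excitation, 460/530 nm emission.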

[5] = target: Thyrotropin-releasing hormone receptor (Homo sapiens) (UniProt P34981); assay: qHTS assay to identify small molecule antagonists of the thyrotropin-releasing hormone receptor (TRHR) signaling pathway (AID 1346877; active means well fitted inhibition curve with a large enough effect in the repeat runs, not every such curve was filed as active; further: series mostly up to about 51 µM)
Chain of Thyrotropin-releasing hormone receptor (Homo sapiens) (P34981 whole entry, looked up): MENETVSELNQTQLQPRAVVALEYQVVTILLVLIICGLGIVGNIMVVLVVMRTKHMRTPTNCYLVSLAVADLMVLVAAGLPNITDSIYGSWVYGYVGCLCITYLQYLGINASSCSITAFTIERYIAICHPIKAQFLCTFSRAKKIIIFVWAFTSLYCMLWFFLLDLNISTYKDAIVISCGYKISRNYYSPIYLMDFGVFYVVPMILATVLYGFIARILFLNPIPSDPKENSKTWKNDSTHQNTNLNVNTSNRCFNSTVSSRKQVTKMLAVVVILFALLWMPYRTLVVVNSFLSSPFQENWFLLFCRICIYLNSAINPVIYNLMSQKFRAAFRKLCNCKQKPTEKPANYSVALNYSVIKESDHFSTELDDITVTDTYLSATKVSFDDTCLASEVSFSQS
Summary of the method: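 Intracellular calcium fluorescence, read kinetically every second over 3 min, reports TRH-evoked signalling in HEK293 cells carrying TRHR. Test compounds were added 5 min ahead of a 1 nM TRH challenge.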

[6] = target: Thyrotropin-releasing hormone receptor (Homo sapiens) (UniProt P34981); assay: qHTS assay to identify small molecule agonists of the thyrotropin-releasing hormone receptor (TRHR) signaling pathway (AID 1346891; calls by dose curve; further: series mostly up to about 58 µM)
Summary of the method: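 HEK293 cells expressing TRHR plated 18 h at 37 C/5% CO2, calcium dye-loaded 2 h at 37 C, then compound added (agonist mode); kinetic calcium fluorescence read 3 min at 1 s intervals; 15 concentrations in triplicate.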

[7] = Caspase-3/7 induction in HepG2 cells by small molecules, qHTS assay (AID 1346978); further: nearly all actives have a fitted effect of over 15% in size
Summary of the method: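 Wild-type HepG2 cells (2,000/well) were settled 5 h at 37 C, 5% CO2, then exposed to compounds in DMSO for 17 h. Caspase-3/7 activity was read by luminescence 30 min after adding Caspase-Glo 3/7 reagent at room temperature.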

[8] = Caspase-3/7 induction in CHO-K1 cells by small molecules, qHTS cell viability counter screen (AID 1346979); further: nearly all actives have a fitted effect of over 35% in size; further: potency means the concentration at half of the fitted maximal effect
Summary of the method: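 Wild-type CHO-K1 cells (1,500/well) treated with compound after 5 h plating; after 16 h at 37C, viability read as CellTiter-Fluor fluorescence following 1 h reagent incubation, in the same wells as the caspase read.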

[9] = Caspase-3/7 induction in CHO-K1 cells by small molecules, qHTS assay (AID 1346980); further: nearly all actives have a fitted effect of over 15% in size
Summary of the method: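 Wild-type cells were seeded at 1,500 per well and settled 5 hr at 37 C, 5% CO2, then exposed to DMSO-dissolved compounds for 17 hr. Caspase-Glo 3/7 reagent was added, and luminescence was read after 30min at room temperature.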

[10] = Caspase-3/7 induction in HepG2 cells by small molecules, qHTS cell viability counter screen (AID 1346981); further: series mostly up to about 92 µM; nearly all actives have a fitted effect of over 30% in size
Summary of the method: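 HepG2, WT, 2,000 cells/well; 5 hr pre-incubation 37 C/5% CO2; compound pin-transferred from DMSO; 16 hr exposure; CellTiter-Fluor, 1 hr; fluorescence read.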

[11] = target: Acetylcholinesterase (Homo sapiens) (UniProt P22303); assay: Acetylcholinesterase (AChE) small molecule antagonists: colormetric cell-based qHTS assay (AID 1347395; calls by dose curve; further: nearly all actives have a fitted effect of over 30% in size)
Chain of Acetylcholinesterase (Homo sapiens) (P22303 whole entry, looked up): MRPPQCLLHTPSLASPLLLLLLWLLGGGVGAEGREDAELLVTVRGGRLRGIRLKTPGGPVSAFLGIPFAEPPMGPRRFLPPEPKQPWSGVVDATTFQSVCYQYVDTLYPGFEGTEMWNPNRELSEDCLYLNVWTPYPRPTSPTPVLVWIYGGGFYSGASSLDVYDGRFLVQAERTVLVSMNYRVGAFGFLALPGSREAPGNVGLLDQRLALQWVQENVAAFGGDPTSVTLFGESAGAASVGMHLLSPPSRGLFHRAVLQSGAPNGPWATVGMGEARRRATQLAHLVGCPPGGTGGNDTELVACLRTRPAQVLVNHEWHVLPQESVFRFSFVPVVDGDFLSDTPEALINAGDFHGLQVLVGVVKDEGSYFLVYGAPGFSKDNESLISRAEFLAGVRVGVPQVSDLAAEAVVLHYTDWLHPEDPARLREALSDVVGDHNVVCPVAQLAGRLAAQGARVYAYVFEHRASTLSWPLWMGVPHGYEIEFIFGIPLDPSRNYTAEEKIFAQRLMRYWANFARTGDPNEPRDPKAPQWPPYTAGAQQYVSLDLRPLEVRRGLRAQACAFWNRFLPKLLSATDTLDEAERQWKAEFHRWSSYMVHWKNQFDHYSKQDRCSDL
Summary of the method: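 SH-SY5Y cells attached overnight, exposed to compound 30 min at 37 C, then given DTNB/acetylthiocholine; after 90 min at 37 C, colorimetric thiocholine read gives cellular AChE activity.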

[12] = target: Acetylcholinesterase (Homo sapiens) (UniProt P22303); assay: Acetylcholinesterase (AChE) small molecule antagonists: enzyme-based qHTS assay (AID 1347397; calls by dose curve; further: nearly all actives have a fitted effect of over 55% in size); conditions: Potency: AChE enzyme activity inhibition
Summary of the method: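 Human recombinant acetylcholinesterase; substrate acetylthiocholine; thiocholine quantified with DTNB (colorimetric). Compound preincubation 30 min RT; reaction 10 min RT.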

[13] = qHTS assay to identify small molecule agonists of the progesterone receptor (PR) signaling pathway - cell viability counter screen (AID 1346799; calls by dose curve; further: nearly all actives have a fitted effect of over 45% in size; further: potency means the concentration at half of the fitted maximal effect)
Summary of the method: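 Counter screen in the PR-UAS-bla HEK293T wells (2% charcoal-stripped FBS, 16 h compound exposure at 37 C) after the bla read. CellTiter-Glo added, 30 min at room temperature, luminescence read as cell viability.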

[14] = Human pregnane X receptor (PXR) small molecule agonists, qHTS cell viability counter screen (AID 1346977); further: nearly all actives have a fitted effect of over 50% in size
Summary of the method: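 PXR-Luc HepG2 cells (2,000/well, 5% charcoal-stripped FBS) preincubated 5 hr, then exposed to compounds 24 hr at 37 C. Viability read in the same wells by CellTiter-Fluor fluorescence, reagent added at 23 hr, 1 hr incubation.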

[15] = target: Nuclear receptor subfamily 1 group I member 2 (Homo sapiens) (UniProt O75469); assay: Human pregnane X receptor (PXR) small molecule agonists, qHTS assay (AID 1346982); further: nearly all actives have a fitted effect of over 35% in size; further: potency means the concentration at half of the fitted maximal effect
Chain of Nuclear receptor subfamily 1 group I member 2 (Homo sapiens) (O75469 whole entry, looked up): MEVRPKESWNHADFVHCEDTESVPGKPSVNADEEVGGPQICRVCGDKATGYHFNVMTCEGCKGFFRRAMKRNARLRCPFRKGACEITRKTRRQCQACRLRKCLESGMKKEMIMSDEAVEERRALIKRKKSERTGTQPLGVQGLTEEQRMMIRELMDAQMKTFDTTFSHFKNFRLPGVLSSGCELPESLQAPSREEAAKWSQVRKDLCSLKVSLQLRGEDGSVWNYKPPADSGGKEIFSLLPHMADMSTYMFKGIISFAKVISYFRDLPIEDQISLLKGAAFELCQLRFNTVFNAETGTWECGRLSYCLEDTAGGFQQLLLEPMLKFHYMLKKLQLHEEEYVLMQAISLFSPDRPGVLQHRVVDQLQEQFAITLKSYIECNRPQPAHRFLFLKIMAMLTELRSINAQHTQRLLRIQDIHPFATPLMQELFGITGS
Summary of the method: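 Luciferase signal from ONE-Glo (30 min, room temperature) measured activation of hPXR-driven CYP3A4 reporter expression in PXR-Luc HepG2 cells treated with compounds for 24 hr at 37 C.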

Question: For `O=C(Nc1ccccc1)Nc1cnns1`, which Potency [1] is on record?
Answer: inactive

Question: What about the Potency [2] of the same compound?
Answer: inactive

Question: And the Potency [3]?
Answer: inactive

Question: What about the outcome [4] of the same compound?
Answer: inactive

Question: What about the Potency [5] of the same compound?
Answer: inactive

Question: And the Potency [6]?
Answer: inactive

Question: And the Potency [7]?
Answer: inactive

Question: And the Potency [8]?
Answer: 54.4 µM (active)

Question: What about the Potency [9] of the same compound?
Answer: inactive

Question: And the Potency [10]?
Answer: inactive

Question: And the Potency [11]?
Answer: inactive

Question: What about the Potency [12] of the same compound?
Answer: inactive

Question: For `CC(C)(OO)c1ccccc1`, which Potency [1] is on record?
Answer: inactive

Question: And the Potency [13]?
Answer: inactive

Question: What about the Potency [2] of the same compound?
Answer: inactive

Question: And the Potency [3]?
Answer: inactive

Question: And the outcome [4]?
Answer: inactive

Question: What about the Potency [5] of the same compound?
Answer: inactive

Question: What about the Potency [6] of the same compound?
Answer: inactive

Question: What about the Potency [14] of the same compound?
Answer: inactive

Question: And the Potency [7]?
Answer: inactive

Question: And the Potency [8]?
Answer: inactive

Question: What about the Potency [9] of the same compound?
Answer: inactive

Question: What about the Potency [10] of the same compound?
Answer: inactive

Question: And the Potency [15]?
Answer: inactive

Question: And the Potency [11]?
Answer: inactive

Question: What about the Potency [12] of the same compound?
Answer: inactive

Question: For `Cc1ccccc1C(=O)Nc1cccc(OC(C)C)c1`, which Potency [1] is on record?
Answer: inactive

Question: And the Potency [2]?
Answer: inactive

Question: What about the Potency [3] of the same compound?
Answer: inactive

Question: And the outcome [4]?
Answer: inactive

Question: And the Potency [5]?
Answer: inactive

Question: And the Potency [6]?
Answer: inactive

Question: What about the Potency [14] of the same compound?
Answer: inactive

Question: What about the Potency [7] of the same compound?
Answer: inactive

Question: What about the Potency [9] of the same compound?
Answer: inactive

Question: And the Potency [10]?
Answer: inactive

Question: And the Potency [15]?
Answer: 13.7 µM (active)

Question: And the Potency [11]?
Answer: inactive

Question: And the Potency [12]?
Answer: inactive

Question: What does the source list for `C=CCCl`?
Answer: Potency [1]: inactive; Potency [13]: inactive; Potency [2]: inactive; Potency [3]: inactive; outcome [4]: inactive; Potency [5]: inactive; Potency [6]: inactive; Potency [14]: inactive; Potency [7]: inactive; Potency [8]: inactive; Potency [9]: inactive; Potency [10]: inactive; Potency [15]: inactive; Potency [11]: inactive; Potency [12]: inactive

Question: For `II`, which Potency [1] is on record?
Answer: inactive

Question: What about the Potency [13] of the same compound?
Answer: 10.9 µM (active)

Question: And the Potency [2]?
Answer: inactive

Question: What about the Potency [3] of the same compound?
Answer: inactive

Question: And the outcome [4]?
Answer: inactive

Question: What about the Potency [14] of the same compound?
Answer: inactive

Question: And the Potency [7]?
Answer: inactive

Question: And the Potency [8]?
Answer: 54.5 µM (active)

Question: And the Potency [9]?
Answer: inactive

Question: And the Potency [10]?
Answer: inactive

Question: What about the Potency [15] of the same compound?
Answer: inactive

Question: And the Potency [11]?
Answer: inactive

Question: For `COc1nn(C(=O)NS(=O)(=O)c2ccccc2OC(F)(F)F)c(=O)n1C`, which Potency [1] is on record?
Answer: inactive

Question: And the Potency [13]?
Answer: inactive

Question: And the Potency [2]?
Answer: inactive

Question: And the Potency [3]?
Answer: inactive

Question: And the outcome [4]?
Answer: inactive

Question: What about the Potency [5] of the same compound?
Answer: inactive

Question: And the Potency [6]?
Answer: inactive

Question: What about the Potency [14] of the same compound?
Answer: inactive

Question: What about the Potency [7] of the same compound?
Answer: inactive

Question: And the Potency [8]?
Answer: inactive

Question: And the Potency [9]?
Answer: inactive

Question: What about the Potency [10] of the same compound?
Answer: inactive

Question: And the Potency [15]?
Answer: inactive

Question: What about the Potency [11] of the same compound?
Answer: inactive

Question: What about the Potency [12] of the same compound?
Answer: inactive

Question: With `S=C=NCc1ccccc1` as the compound, how does the Potency [1] read?
Answer: inactive

Question: And the Potency [13]?
Answer: inactive

Question: What about the Potency [2] of the same compound?
Answer: inactive

Question: And the Potency [3]?
Answer: inactive

Question: And the outcome [4]?
Answer: inactive

Question: What about the Potency [6] of the same compound?
Answer: inactive

Question: And the Potency [14]?
Answer: inactive

Question: What about the Potency [7] of the same compound?
Answer: inactive

Question: And the Potency [8]?
Answer: inactive

Question: And the Potency [9]?
Answer: inactive

Question: And the Potency [15]?
Answer: 61.8 µM (active)

Question: And the Potency [11]?
Answer: inactive

Question: What about the Potency [12] of the same compound?
Answer: inactive

Question: Which Potency [3] does the source give for `O=C(OC1CCCCC1)c1ccccc1C(=O)OC1CCCCC1` here?
Answer: inactive

Question: What about the outcome [4] of the same compound?
Answer: inactive

Question: And the Potency [5]?
Answer: inactive

Question: And the Potency [6]?
Answer: inactive

Question: And the Potency [7]?
Answer: inactive

Question: And the Potency [9]?
Answer: inactive

Question: And the Potency [15]?
Answer: 5.74 µM (active)

Question: And the Potency [11]?
Answer: inactive

Question: What about the Potency [12] of the same compound?
Answer: inactive

Question: Which Potency [1] does the source give for `C[C@]12CC[C@H]3[C@@H](CCC4=CC(=O)CC[C@@H]43)[C@@H]1CC[C@@H]2OC(=O)CCC1CCCCC1` here?
Answer: inactive

Question: And the Potency [2]?
Answer: inactive

Question: What about the Potency [3] of the same compound?
Answer: inactive

Question: What about the outcome [4] of the same compound?
Answer: inactive

Question: What about the Potency [5] of the same compound?
Answer: inactive

Question: What about the Potency [6] of the same compound?
Answer: inactive

Question: What about the Potency [14] of the same compound?
Answer: inactive

Question: What about the Potency [7] of the same compound?
Answer: inactive

Question: What about the Potency [8] of the same compound?
Answer: inactive

Question: What about the Potency [9] of the same compound?
Answer: inactive

Question: And the Potency [10]?
Answer: inactive

Question: What about the Potency [15] of the same compound?
Answer: inactive

Question: What about the Potency [11] of the same compound?
Answer: inactive

Question: What about the Potency [12] of the same compound?
Answer: inactive
